Measured values taken from PubChem BioAssay (NCATS).
Several values for one entry are separate records, joined by “and”; a condition that tells them apart may be missing. Equal entries are not always repeated. Records with an inconclusive call do not appear. A number with no mark means an inactive call. Activity calls are given as the source filed them. Calls follow the shape of the dose curve; as a rule, active = well fitted curve in either direction with a large enough effect (not every such curve was filed as active); inconclusive = small, poorly fitted or top-dose-only effect, or another doubt; inactive = flat fitted curve, though single readings scatter.

Experiment: NFAT Signaling Pathway (AID 444)
Conditions: Jurkat NFAT-bla M1, carbachol, beta-lactamase ratio, 5 h; at 7.69 µM (top of the series)
From the text: NCGC Assay Overview: The nuclear factor of activated T cells (NFAT) family of transcription factors has been found primarily in most immune system cells and some other non-immune cells. NFAT plays the immunomodulatory role, primarily in T-cell activation and differentiation. NFAT target genes are also involved in the regulation of apoptosis and differentiation in non-immune cell types. The NFAT sequence was engineered to the upstream of the ?-lactamase reporter gene and transfected into Jurkat cells with co-transfection of muscarinic receptor1 [provided by Invitrogen Corp]. When an extracellular stimulus, such as carbachol, binds to the GPCR M1 receptor, it stimulates a signaling cascade that activates NFAT response element and ?-lactamase expression by phosphorylating the NFAT binding protein. This cell based ?-lactamase reporter gene assay can accurately monitor any changes occurring along the NFAT pathway, and can be used for screening small molecule inhibitor or activator upon activation by carbachol EC50 concentration. A small molecular library were screened in a titration series resulting in AC50s (can be either IC50s or EC50s).
NCGC Assay Protocol Summary: The cells were prepared in RPMI 1640 medium containing 0.1% dialyzed FBS and 25 mM HEPES at 1.6 x 10^6cell/ml. The assay was performed in 1536-well plate format as follows: 5 ul of cell preparation 23 nl of compounds 1ul of carbachol (final concentration 1 uM) Briefly centrifuge the plates and incubate at 37 °C for 5 hours 1 ul of CCF4 dye mixture Incubate the plates at RT for 1 hour Read the plate in EnVision plate reader (Ex= 405nm, and Em1=460nm and Em2=530nm). The %Activity was determined from the ratio of 460nm/530nm. Data normalization and AC50 calculations were accomplished using GeneData software.
% is scaled to controls: 0 for no effect and ±100 for the full control effect.

Question: With CN(C)C/C=C(\c1ccc(Br)cc1)c1cccnc1 as the molecule, how does the activity change, negative = inhibition read?
Answer: The activity change, negative = inhibition was -7.27%.

Question: With NCCC[C@@H](N)C(=O)O as the molecule, how does the activity change, negative = inhibition read?
Answer: The activity change, negative = inhibition was -0.481%.

Same assay, conditions: Jurkat NFAT-bla M1, carbachol, beta-lactamase ratio, 5 h; at 17.2 µM (top of the series)

Question: Which activity change, negative = inhibition does the source give for CC(C)[N+]1(C)[C@@H]2CC[C@H]1CC(OC(=O)[C@@H](CO)c1ccccc1)C2 (stereo not given in full) here?
Answer: Its activity change, negative = inhibition is -41.7% (active).

Question: Which activity change, negative = inhibition does the source give for O=C1CC[C@H](N2C(=O)c3ccccc3C2=O)C(=O)N1 here?
Answer: Its activity change, negative = inhibition is -1.74%.

Question: For NC(N)=NN=Cc1c(Cl)cccc1Cl, which activity change, negative = inhibition is on record?
Answer: Its activity change, negative = inhibition is -0.975%.

Question: Which activity change, negative = inhibition does the source give for O=C1N=C(O)CN1/N=C\c1ccc(-c2ccc([N+](=O)[O-])cc2)o1 here?
Answer: The activity change, negative = inhibition was 4.77%.

Question: For CC(C)NC[C@@H](O)COc1cccc2[nH]ccc12, which activity change, negative = inhibition is on record?
Answer: The activity change, negative = inhibition was 4%.

Question: For C=C[C@H](N)CCC(=O)O, which activity change, negative = inhibition is on record?
Answer: The activity change, negative = inhibition was -1.05%.

Question: For CNC(=O)Oc1ccc2c(c1)[C@@]1(C)CCN(C)[C@@H]1N2C, which activity change, negative = inhibition is on record?
Answer: Its activity change, negative = inhibition is -2.84%.

Question: For CC(=O)[C@H]1[C@H](C#N)C[C@H]2[C@@H]3CC=C4C[C@@H](O)CC[C@]4(C)[C@H]3CC[C@@]21C, which activity change, negative = inhibition is on record?
Answer: The activity change, negative = inhibition was 9.39%.

Question: Which activity change, negative = inhibition does the source give for CC(C)(C)NC[C@H](O)c1ccc(O)c(CO)c1 here?
Answer: Its activity change, negative = inhibition is -10.8%.

Question: With CN(C)C/C=C(\c1ccc(Br)cc1)c1cccnc1 as the molecule, how does the activity change, negative = inhibition read?
Answer: Its activity change, negative = inhibition is -12.7%.

Question: Which activity change, negative = inhibition does the source give for COc1cc(-c2ccc(N=Nc3ccc4c(S(=O)(=O)O)cc(S(=O)(=O)O)c(N)c4c3O)c(OC)c2)ccc1N=Nc1ccc2c(S(=O)(=O)O)cc(S(=O)(=O)O)c(N)c2c1O here?
Answer: The activity change, negative = inhibition was 0.00688%.

Question: For COc1ccccc1N1CCN(C[C@@H](O)COc2cccc3ccccc23)CC1, which activity change, negative = inhibition is on record?
Answer: Its activity change, negative = inhibition is -8.94%.

Same assay, conditions: Jurkat NFAT-bla M1, carbachol, beta-lactamase ratio, 5 h; at 38 µM (top of the series)

Question: With N#CC(=C(/N)Sc1ccccc1N)/C(C#N)=C(/N)Sc1ccccc1N as the molecule, how does the activity change, negative = inhibition read?
Answer: Its activity change, negative = inhibition is 8.23%.

Question: With N[C@H](CCC(=O)N[C@H](CSN=O)C(=O)NCC(=O)O)C(=O)O as the molecule, how does the activity change, negative = inhibition read?
Answer: Its activity change, negative = inhibition is 0.964%.

Question: With O=C1CC[C@H](N2C(=O)c3ccccc3C2=O)C(=O)N1 as the molecule, how does the activity change, negative = inhibition read?
Answer: Its activity change, negative = inhibition is -10.1%.

Question: For NC(N)=NN=Cc1c(Cl)cccc1Cl, which activity change, negative = inhibition is on record?
Answer: The activity change, negative = inhibition was -1.48%.

Question: Which activity change, negative = inhibition does the source give for CO[C@]1(C2=NCCN2)COc2ccccc2O1 here?
Answer: Its activity change, negative = inhibition is -11%.

Question: With O=C(O)[C@H]1CN(CCCP(=O)(O)O)CCN1 as the molecule, how does the activity change, negative = inhibition read?
Answer: Its activity change, negative = inhibition is 8.84%.

Question: Which activity change, negative = inhibition does the source give for O=C1N=C(O)CN1/N=C\c1ccc(-c2ccc([N+](=O)[O-])cc2)o1 here?
Answer: Its activity change, negative = inhibition is -3.36%.

Question: With CC[C@H](C)N(C)C(=O)c1cc2ccccc2c(-c2ccccc2Cl)n1 as the molecule, how does the activity change, negative = inhibition read?
Answer: The activity change, negative = inhibition was -2.88%.

Question: Which activity change, negative = inhibition does the source give for O=C(O)[C@H]1CCCNC1 here?
Answer: Its activity change, negative = inhibition is 2.68%.

Question: Which activity change, negative = inhibition does the source give for OCc1cc([C@@H](O)CNCCCCCCOCCCCc2ccccc2)ccc1O here?
Answer: The activity change, negative = inhibition was -1.3%.

Question: With COc1cc2c(cc1C(F)(F)F)N(C(=O)Nc1cc(F)cc(-c3cccnc3)c1)CC2 as the molecule, how does the activity change, negative = inhibition read?
Answer: The activity change, negative = inhibition was -8.89%.

Question: For CC(C)NC[C@@H](O)COc1cccc2[nH]ccc12, which activity change, negative = inhibition is on record?
Answer: Its activity change, negative = inhibition is 1.65% and 1.97%.

Question: For C=C[C@H](N)CCC(=O)O, which activity change, negative = inhibition is on record?
Answer: The activity change, negative = inhibition was 2.77%.

Question: With COc1ccc(/C=C\C(=O)Nc2ccccc2C(=O)O)cc1OC as the molecule, how does the activity change, negative = inhibition read?
Answer: Its activity change, negative = inhibition is -3.53%.

Question: With CCOC(=O)[C@@]12C[C@@H]1/C(=N/O)c1ccccc1O2 as the molecule, how does the activity change, negative = inhibition read?
Answer: The activity change, negative = inhibition was -7.55%.

Question: For CNC(=O)Oc1ccc2c(c1)[C@@]1(C)CCN(C)[C@@H]1N2C, which activity change, negative = inhibition is on record?
Answer: The activity change, negative = inhibition was -3.73%.

Question: With CCn1ccnc1C[C@@H]1COc2ccccc2O1 as the molecule, how does the activity change, negative = inhibition read?
Answer: Its activity change, negative = inhibition is -4.02%.

Question: Which activity change, negative = inhibition does the source give for Cc1cccc(C)c1NC(=O)C[N+](C)(C)C here?
Answer: The activity change, negative = inhibition was 11.6%.

Question: Which activity change, negative = inhibition does the source give for O=Nc1c(-c2c(O)[nH]c3ccccc23)[nH]c2ccccc12 here?
Answer: Its activity change, negative = inhibition is -23.6%.

Question: Which activity change, negative = inhibition does the source give for S=C(Nc1ccccc1)Nc1nccs1 here?
Answer: The activity change, negative = inhibition was 0.515%.

Question: For CC(C)(C)NC[C@H](O)c1ccc(O)c(CO)c1, which activity change, negative = inhibition is on record?
Answer: The activity change, negative = inhibition was 0.545% and 8.74%.

Question: For S=C(S)O[C@@H]1C[C@@H]2C[C@H]1[C@@H]1CCC[C@H]21, which activity change, negative = inhibition is on record?
Answer: Its activity change, negative = inhibition is -4.29%.

Question: For N[C@@H](CO)C(=O)O, which activity change, negative = inhibition is on record?
Answer: The activity change, negative = inhibition was 1.99%.

Question: With COC(=O)C1=C(C)NC(C)=C([N+](=O)[O-])[C@H]1c1ccccc1C(F)(F)F as the molecule, how does the activity change, negative = inhibition read?
Answer: The activity change, negative = inhibition was -15.3%.

Question: For N[C@H](Cc1ccc(Cl)cc1)C(=O)O, which activity change, negative = inhibition is on record?
Answer: Its activity change, negative = inhibition is 7.18%.

Question: Which activity change, negative = inhibition does the source give for COc1ccccc1N1CCN(C[C@@H](O)COc2cccc3ccccc23)CC1 here?
Answer: The activity change, negative = inhibition was -1.67%.
